Vaccinia Venus = inhibitors of vaccinia virus (Venus reporter); Vaccinia virus Venus reporter expression, fluorescence; Potency, µM (doses to about 36.5 µM), inactives show top-dose activity change, negative = inhibition, usual class: inhibitors; 330,000 compounds, 0.46% hits; AID 720580; calls by dose curve; tested in A549 cells; note: potency is the fitted concentration of half-maximal effect; nearly all actives have a fitted effect of over 30% in size
Vaccinia mCherry = vaccinia inhibition (mCherry reporter). AID 720579. 310,000 compounds, 0.63% hits. Vaccinia virus mCherry reporter infection, fluorescence. Potency, µM (titrated, usually from 36.5 µM), inactives show at the top dose activity change, negative = inhibition, usual class: inhibitors; calls by dose curve; tested in A549 cells; note: potency is the fitted concentration of half-maximal effect; nearly all actives have a fitted effect of over 35% in size
HCMV antiviral = blocks human cytomegalovirus replication; 410,000 compounds, 4.5% hits; HFF cells, HCMV-luciferase reporter, 72 h; stronger effect = lower value; activity change, negative = inhibition, % at 57.5 µM; in the data active = activity change below about -60%; inconclusive = no clear call, values can overlap the other calls; inactive = above about -39%
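Steps: HFFs plated, 16 h 37C; compounds added; HCMV-luciferase added to MOI 1 PFU/cell; 72 h 37C; OneGlo reagent, 5 min room temperature; luminescence read, normalized to controls.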
HCV inh = inhibitors of hepatitis C virus infection; Huh7.5.1 HCVcc-Cre infection, luciferase reporter, 44 h; 340,000 compounds, 3.4% hits; Potency, µM (series often up to 41.8 µM), inactives show at the top dose activity change, negative = inhibition, actives largely listed as inhibitors; AID 651820; active = well fitted inhibition curve with a large enough effect; inconclusive = small, poorly fitted or top-dose-only effect, or another doubt; inactive = no such curve, though single readings can be large or run the other way; note: potency is the fitted concentration of half-maximal effect
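A cell-based infection assay in which seeded cells (1,000 per well) receive test compound after 4 h, are inoculated with HCVcc-Cre at approximately 0.5 moi, and are incubated 44 h before luminescence detection.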
LASV entry inh = Lassa virus entry inhibition. 300,000 compounds, 1.2% hits. Potency, µM (titrated, usually from 37.9 µM), without a hit: at the highest dose activity change, negative = inhibition, actives largely listed as inhibitors. Lassa virus pseudotype entry inhibition, cell reporter; calls by dose curve; tested in HEK293 cells; note: potency is the fitted concentration of half-maximal effect; nearly all actives have a fitted effect of over 50% in size
MARV entry inh = inhibitors of Marburg virus binding or cell entry; Marburg virus pseudotyped entry inhibition, cell reporter; Potency, µM (doses to about 37.8 µM), without a hit: at the highest dose activity change, negative = inhibition, most hits filed as inhibitors; 300,000 compounds, 1.8% hits; AID 540276; calls by dose curve; tested in HEK293 cells; note: potency is the fitted concentration of half-maximal effect
Active calls of the source: *; [ ] = dose if it differs, or a comment. An excerpt weighted towards active compounds, which were near 7.8% of everything screened. % is set by controls: 0 for no effect and ±100 for the full control effect.

O=C(CSCC(=O)c1ccc([N+](=O)[O-])cc1)c1ccc([N+](=O)[O-])cc1 was read as Vaccinia Venus -12% and Vaccinia mCherry -5%.
Screening CCCSCC(=O)Nc1ncc2c(n1)-c1ccccc1CC2 returned Vaccinia Venus -6%, Vaccinia mCherry inactive, HCMV antiviral -95*, HCV inh -21%, LASV entry inh inconclusive and MARV entry inh 8%[46.1 µM].
CCCc1sc(N/N=C/c2ccccn2)nc1-c1ccc(F)cc1 was read as Vaccinia Venus inconclusive, Vaccinia mCherry 11µM*, HCV inh inconclusive, LASV entry inh inconclusive and MARV entry inh inconclusive.
For COc1ccc(-c2noc(C3CCCN(C(=O)Nc4ccccc4)C3)n2)cc1 (stereo not given) the results were HCMV antiviral -22 and HCV inh inconclusive.
Screening Cn1c(=O)c2c(nc(Sc3ncccn3)n2Cc2ccc(Cl)cc2)n(C)c1=O returned Vaccinia Venus -15%, Vaccinia mCherry -8%, HCMV antiviral -61* and HCV inh 25µM*.
`COC(=O)c1sccc1S(=O)(=O)N1CCN(c2ccccc2OC)CC1` gave Vaccinia Venus -2%, Vaccinia mCherry -12%, HCMV antiviral 31 and LASV entry inh 11%[46.1 µM].
For CCOc1ccc(N(CC(=O)NCc2ccc(F)cc2)S(=O)(=O)c2c(C)noc2C)cc1 the results were Vaccinia Venus -10%, Vaccinia mCherry inactive, HCMV antiviral -7 and HCV inh 12%.
Screening Fc1ccc(-[n+]2nc(Nc3ccccc3)sc2-c2c3ccccc3cc3ccccc23)cc1 returned Vaccinia Venus inconclusive, Vaccinia mCherry -13%, HCMV antiviral -98* and HCV inh -8%[8.37 µM].
For Cc1ccccc1-c1ccc2c(c1)COCC(=O)N2C the results were HCMV antiviral 1.
For C=CCOc1c(CNc2cccc(C(=O)O)c2)cccc1OCC the results were Vaccinia Venus -4%, Vaccinia mCherry -15%, HCMV antiviral -81*, HCV inh 17%, LASV entry inh 15% and MARV entry inh 22%.
For CC12C=C(C=CCCc3ccco3)C(C)(C1)[C@H](CCc1ccco1)CC2=O (stereo not given in full) the results were MARV entry inh 29%[14.2 µM].
Cc1nc(C(F)(F)F)ccc1C(=O)N1CCC1(C)C(=O)NS(=O)(=O)c1cccc(F)c1 (stereo not given) was read as Vaccinia Venus 4%, Vaccinia mCherry inactive and HCMV antiviral 18.
Screening O=C(CSc1nnc(-c2c[nH]c3ccccc23)o1)N1c2ccccc2CCc2ccccc21 returned Vaccinia Venus inconclusive, Vaccinia mCherry inconclusive, HCMV antiviral -89*, HCV inh 7.9µM*, LASV entry inh inconclusive and MARV entry inh inconclusive.
Screening Cc1ccc(-n2nc3c(N4CCC(C(=O)N5CCCCCC5)CC4)nnc(C)c3c2C)cc1 returned HCV inh -26%.
For C=C[C@@H]1c2cccc(C)c2N(S(=O)(=O)c2ccc(C)cc2)[C@H](c2ccc(OC(C)=O)cc2)C1(C#N)C#N the results were Vaccinia Venus -19%, Vaccinia mCherry -11%, HCMV antiviral -79* and HCV inh inconclusive.
Screening N#Cc1cccc(NC(=O)CSc2ccc3c4c(cccc24)C(=O)c2ccccc2-3)c1 returned Vaccinia Venus 18%, Vaccinia mCherry -15%, HCMV antiviral inconclusive, HCV inh 8.9µM*, LASV entry inh inconclusive and MARV entry inh inconclusive.
`COc1ccc(-c2oc3ccc(N4CCOCC4)cc3c2C#CCO)cc1` gave Vaccinia Venus inconclusive, Vaccinia mCherry 5.6µM*, HCMV antiviral -67* and HCV inh inconclusive.
Screening CCCn1c(SCCN2CCOCC2)nc2c1c(=O)n(C)c(=O)n2C returned HCMV antiviral -38 and HCV inh 16%.
